Data taken from PubChem BioAssay (Tox21).
Several values for one entry are separate records, joined by “and”; a condition that tells them apart may be missing. Equal values may be shown once. Results filed as inconclusive are left out. Where a call stands in place of a potency, no number is given. A structure can be active in one record and inactive in another. Activity calls are given as the source filed them. Unless noted, calls follow the shape of the dose curve; as a rule, active = well fitted curve in the direction sought with a large enough effect in the repeat runs; inconclusive = weak or mixed curves; inactive = no such curve, though single readings can be large; an effect the other way counts as inactive or inconclusive.

Tests used:
[1] = qHTS assay to identify small molecule agonists of the RXR signaling pathway - cell viability counter screen (AID 1159529); also: nearly all actives have a fitted effect of over 50% in size
How it was run: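 Cell viability is measured by CellTiter-Glo luminescence, 30 min at room temperature, in wells already read for beta-lactamase. Engineered HEK 293T cells (RXR-alpha-UAS-bla) are dosed 16 hr at 37 C. Tetraoctyl ammonium bromide serves as positive control.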

[2] = qHTS assay to identify small molecule antagonists of the retinoid acid receptor (RAR) signaling pathway - cell viability counter screen (AID 1159551); also: nearly all actives have a fitted effect of over 35% in size; also: potency is read from the fitted curve at half-maximal effect
How it was run: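 Seed C3RL4 cells; next day add compound, then retinol to 1 uM final; incubate 6 h at 37 C; add CellTiter-Glo; read luminescence after 30 min at RT.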

[3] = qHTS assay to identify small molecule antagonists of the retinoic acid receptor (RAR) signaling pathway (AID 1159552; also: nearly all actives have a fitted effect of over 50% in size; also: potency is read from the fitted curve at half-maximal effect)
How it was run: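 Quantitative HTS in C3RL4 RARE-luciferase reporter cells. Compounds were added with 1 uM (final) retinol; luminescence was read after 6 hr.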

[4] = qHTS assay to identify small molecule agonists of the retinoic acid receptor (RAR) signaling pathway (AID 1159553); conditions: C3RL4 RARE luciferase reporter, agonist, 6 h; activation: at 73.3 µM (top of the series) unless noted; also: potency is read from the fitted curve at half-maximal effect
How it was run: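 Activation of retinol signaling was monitored via a RARE luciferase reporter in C3RL4 cells. After 6 hr compound treatment at 37 C, detection reagent was added for 30 min at room temperature before luminescence reading.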

[5] = target: Luciferin 4-monooxygenase (Photinus pyralis) (UniProt P08659); assay: qHTS assay to identify small molecule inhibitors of firefly luciferase (AID 1224835); also: nearly all actives have a fitted effect of over 25% in size; also: potency is read from the fitted curve at half-maximal effect
How it was run: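 Biochemical qHTS: compounds run as interplate titrations against purified firefly enzyme, with D-luciferin and ATP each at its KM concentration. Light output recorded by CCD imaging.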

[6] = qHTS assay to identify small molecule agonists of the constitutive androstane receptor (CAR) signaling pathway - cell viability counter screen (AID 1224836); also: nearly all actives have a fitted effect of over 45% in size; also: potency is read from the fitted curve at half-maximal effect
How it was run: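 Counter screen multiplexed with the CAR reporter readout: HepG2 cells co-transfected with hCAR and the CYP2B6-2.2kb construct receive a 15-concentration compound series and 0.75 uM PK11195 (final), then CellTiter-Fluor fluorescence is read after 23 h.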

[7] = qHTS assay to identify small molecule antagonists of the constitutive androstane receptor (CAR) signaling pathway - cell viability counter screen (AID 1224837); also: nearly all actives have a fitted effect of over 45% in size; also: potency is read from the fitted curve at half-maximal effect
How it was run: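 Using CellTiter-Fluor, viability is scored in HepG2 cells stably carrying hCAR and a 2.2kb CYP2B6 reporter after 23 hr compound exposure across 15 concentrations, with CITCO present at 50 nM.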

[8] = target: Nuclear receptor subfamily 1 group I member 3 (Homo sapiens) (UniProt Q14994); assay: qHTS assay to identify small molecule antagonists of the constitutive androstane receptor (CAR) signaling pathway (AID 1224838);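 also: HepG2 cells stably expressing hCAR with CYP2B6 luciferase reporter stimulated by CITCO; nearly all actives have a fitted effect of over 40% in size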; also: potency is read from the fitted curve at half-maximal effect
How it was run: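 Reporter luminescence was quantified after 24 h exposure of hCAR/CYP2B6-2.2kb double-stable HepG2 cells to compounds at 15 concentrations in the presence of 50 nM CITCO final.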

[9] = target: Nuclear receptor subfamily 1 group I member 3 (Homo sapiens) (UniProt Q14994); assay: qHTS assay to identify small molecule agonists of the constitutive androstane receptor (CAR) signaling pathway (AID 1224839); also: nearly all actives have a fitted effect of over 15% in size; also: potency is read from the fitted curve at half-maximal effect
How it was run: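 A 15-concentration quantitative screen uses HepG2 cells co-transfected stably with human CAR and CYP2B6-2.2kb reporter. Treatment lasts 24 h with 0.75 uM PK11195 final present; ONE-Glo luminescence is the signal.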

[10] = qHTS assay to identify small molecule antagonists of the estrogen related receptor signaling pathway with the pleiotropic PPARgamma coactivator (PGC) from Tox21 10K library - cell viability counter screen (AID 1224840; active = well fitted cell-killing curve with a large enough effect in the repeat runs, not every such curve was filed as active; also: nearly all actives have a fitted effect of over 40% in size; also: potency is read from the fitted curve at half-maximal effect)
How it was run: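 Here the PGC/ERR cells serve as a cytotoxicity control: they are exposed to compounds for 17.5 hours at 37 C, and live-cell signal is quantified using CellTiter-Fluor fluorescence.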

[11] = qHTS assay to identify small molecule antagonists of the estrogen related receptor signaling pathway with the pleiotropic PPARgamma coactivator (PGC) from Tox21 10K library (AID 1224841; call rule not given here; also: actives are mostly falling curves and most rising ones were filed inactive; nearly all actives have a fitted effect of over 50% in size; also: potency is read from the fitted curve at half-maximal effect)
How it was run: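 Each well held 2,000 PGC/ERR cells, pre-incubated six hours (37 C, 5% CO2). Test substances in DMSO were added by pin tool and left for 18 h at 37 C before luciferase detection by One-Glo.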

[12] = qHTS assay to identify small molecule agonists of the estrogen related receptor signaling pathway with the pleiotropic PPARgamma coactivator (PGC) from Tox21 10K library (AID 1224842); also: nearly all actives have a fitted effect of over 15% in size
How it was run: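 PGC/ERR reporter cell line, 2,000 cells per well, incubated 6 h at 37 C before 23 nL compound in DMSO was added. After 18 h at 37 C, One-Glo luminescence read following 30 min at room temperature.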

[13] = target: Thyrotropin receptor (Homo sapiens) (UniProt P16473); assay: qHTS assay to identify small molecule agonists of the thyroid stimulating hormone receptor (TSHR) signaling pathway (AID 1224843; calls by dose curve; also: nearly all actives have a fitted effect of over 45% in size)
How it was run: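 TSHR-HEK293 cells in agonist mode, 30 min room-temperature step, then cAMP measured by competitive HTRF (cAMP-d2 with anti-cAMP cryptate) after 1 h at room temperature. Tested at 15 concentrations in triplicate.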

[14] = qHTS assay to identify small molecule agonists of the hypoxia (HIF-1) signaling pathway - cell viability counter screen (AID 1224844; calls by dose curve; also: nearly all actives have a fitted effect of over 50% in size; also: potency is read from the fitted curve at half-maximal effect)
How it was run: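 Multiplexed with the HRE beta-lactamase assay, this viability read used CellTiter-Glo luminescence (30 min, RT) on HRE-bla ME-180 cells treated 17 hrs with compounds in 0.5% dialyzed FBS medium.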

[15] = qHTS assay to identify small molecule antagonists of the estrogen related receptor (ERR) signaling pathway from Tox21 library - cell viability counter screen (AID 1224834); also: nearly all actives have a fitted effect of over 30% in size; also: potency is read from the fitted curve at half-maximal effect
How it was run: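 CellTiter-Fluor fluorescence measured; ERR cells; 17.5 h compound incubation at 37 C; 30 min reagent step.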

[16] = qHTS assay to identify small molecule antagonists of the estrogen related receptor (ERR) signaling pathway - cell viability counter screen (AID 1224818);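 also: viability measured after 17.5 h of compound exposure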
How it was run: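 In the same ERR cell assay, compound-treated wells (17.5 h, 37 C) were multiplexed with a fluorogenic viability reagent, CellTiter-Fluor, read after 30 min to flag cytotoxic substances.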

Sequence of Nuclear receptor subfamily 1 group I member 3 (Homo sapiens) (Q14994 whole entry, looked up): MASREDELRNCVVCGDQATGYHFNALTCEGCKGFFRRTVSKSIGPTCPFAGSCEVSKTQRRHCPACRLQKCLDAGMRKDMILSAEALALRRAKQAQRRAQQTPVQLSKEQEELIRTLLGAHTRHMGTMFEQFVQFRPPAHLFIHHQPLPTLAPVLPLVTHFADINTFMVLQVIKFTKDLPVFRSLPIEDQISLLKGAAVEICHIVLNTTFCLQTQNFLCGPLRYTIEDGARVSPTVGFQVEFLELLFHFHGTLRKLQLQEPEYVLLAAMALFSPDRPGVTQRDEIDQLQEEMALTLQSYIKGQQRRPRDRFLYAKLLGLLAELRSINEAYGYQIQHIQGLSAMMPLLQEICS
Sequence of Thyrotropin receptor (Homo sapiens) (P16473 whole entry, looked up): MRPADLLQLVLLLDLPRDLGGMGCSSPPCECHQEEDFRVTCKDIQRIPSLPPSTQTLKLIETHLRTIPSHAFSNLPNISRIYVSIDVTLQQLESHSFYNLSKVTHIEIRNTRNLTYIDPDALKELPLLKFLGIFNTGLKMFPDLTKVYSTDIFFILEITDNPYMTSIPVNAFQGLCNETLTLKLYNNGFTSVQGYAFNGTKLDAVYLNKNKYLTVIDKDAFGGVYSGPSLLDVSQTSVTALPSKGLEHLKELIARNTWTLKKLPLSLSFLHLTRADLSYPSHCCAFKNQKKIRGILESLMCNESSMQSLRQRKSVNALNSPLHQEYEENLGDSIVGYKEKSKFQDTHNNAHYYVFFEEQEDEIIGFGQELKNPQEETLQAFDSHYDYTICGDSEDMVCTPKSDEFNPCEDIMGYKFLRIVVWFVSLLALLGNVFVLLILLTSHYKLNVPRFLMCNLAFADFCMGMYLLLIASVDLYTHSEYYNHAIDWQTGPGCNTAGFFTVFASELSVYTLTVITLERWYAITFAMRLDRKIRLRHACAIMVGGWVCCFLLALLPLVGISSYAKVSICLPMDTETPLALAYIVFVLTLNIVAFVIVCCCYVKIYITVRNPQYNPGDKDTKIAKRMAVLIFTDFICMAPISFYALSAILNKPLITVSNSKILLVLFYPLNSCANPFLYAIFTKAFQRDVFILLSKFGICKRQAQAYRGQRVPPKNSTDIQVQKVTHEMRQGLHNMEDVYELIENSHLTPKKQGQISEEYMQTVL
Sequence of Luciferin 4-monooxygenase (Photinus pyralis) (P08659 whole entry, looked up): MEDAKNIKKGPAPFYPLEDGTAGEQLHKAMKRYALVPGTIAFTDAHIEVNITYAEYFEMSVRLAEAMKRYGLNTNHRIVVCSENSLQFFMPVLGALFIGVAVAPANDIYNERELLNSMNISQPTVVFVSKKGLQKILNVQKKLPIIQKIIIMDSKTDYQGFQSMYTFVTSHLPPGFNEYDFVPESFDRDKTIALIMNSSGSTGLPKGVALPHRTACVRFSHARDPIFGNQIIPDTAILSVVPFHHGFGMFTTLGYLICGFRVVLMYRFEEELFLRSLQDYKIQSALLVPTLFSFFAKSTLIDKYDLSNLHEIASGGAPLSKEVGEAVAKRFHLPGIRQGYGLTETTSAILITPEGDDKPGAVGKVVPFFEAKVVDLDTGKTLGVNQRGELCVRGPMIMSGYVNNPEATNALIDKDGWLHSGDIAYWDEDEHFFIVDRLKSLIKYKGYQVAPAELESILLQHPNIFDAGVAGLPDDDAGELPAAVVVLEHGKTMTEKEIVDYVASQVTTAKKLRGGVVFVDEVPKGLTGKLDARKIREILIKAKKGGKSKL

Row | Compound | Potency [1] | Potency [2] | Potency [3] | Potency [4] | Potency [5] | Potency [6] | Potency [7] | Potency [8] | Potency [9] | Potency [10] | Potency [11] | Potency [12] | Potency [13] | Potency [14] | Potency [15] | outcome [16]
1 | CCO[Si](CCCNC(N)=O)(OCC)OCC | inactive | inactive | inactive | inactive | inactive | inactive | inactive | inactive | inactive | inactive | inactive | inactive | inactive | inactive |  | 
2 | CC1=CC(C)(C)Nc2ccccc21 | inactive | inactive | inactive | inactive | inactive | inactive | inactive | inactive | inactive | inactive | inactive | inactive |  | inactive | inactive | 
3 | CCC(Cc1c(I)cc(I)c(N)c1I)C(=O)O (configuration not stated) | inactive | inactive | inactive | inactive | inactive | inactive | inactive | inactive | 47 µM (active) | inactive |  |  | inactive | 42.3 µM (active) and 15.1 µM (active) | inactive | 
4 | O=C1OC2(c3ccccc31)c1cc(I)c(O)c(I)c1Oc1c2cc(I)c(O)c1I | inactive | 27.4 µM (active) | 34.8 µM (active) and inactive | inactive |  | 15.5 µM (active) [middle of 4 runs] | 15.4 µM (active) [middle of 4 runs] | 6.13 µM (active) and inactive and 14.8 µM (active) | inactive | 13.7 µM (active) and 19.6 µM (active) and 16.6 µM (active) | 15.4 µM (active) and 15.5 µM (active) | inactive |  | inactive | 15.5 µM (active) [middle of 4 runs] | 
5 | Clc1ccc(Sc2cc(Cl)c(Cl)cc2Cl)cc1 | inactive | inactive | inactive | inactive | inactive | inactive | inactive | inactive |  | inactive |  |  | inactive | inactive | inactive | 
6 | C=C[Si](OCCOC)(OCCOC)OCCOC | inactive | inactive | inactive | inactive | inactive | inactive | inactive | inactive | inactive | inactive |  |  | inactive | inactive | inactive | 
7 | IC(I)I | inactive | inactive | inactive | inactive | 35.5 µM (active) and 35.6 µM (active) | inactive | inactive |  |  | inactive | 48.5 µM (active) and inactive | inactive | inactive | inactive | inactive | 
8 | CCCCCCCCCCCCO | inactive | inactive | inactive | inactive | 31.3 µM (active) | inactive | inactive | inactive |  | inactive |  |  | inactive | inactive | inactive | 
9 | c1ccc2c(c1)ccc1cc3c(ccc4ccccc43)cc12 | inactive | inactive | inactive | 152 nM (active) and 215 nM (active) | 788 nM (active) and 250 nM (active) | inactive | inactive |  |  | inactive |  |  | inactive | inactive | inactive | 
10 | Cc1ccc(C)c(O)c1 | inactive | inactive | inactive | inactive | inactive | inactive | inactive | inactive |  | inactive |  |  | inactive | inactive | inactive | 
11 | CC(C)(C)c1cccc(C(C)(C)C)c1O | inactive | inactive | inactive | inactive | inactive | inactive | inactive | inactive |  | inactive |  |  | inactive | 53.7 µM (active) and inactive | inactive | 
12 | CCCCCCOCCOCCO | inactive | inactive | inactive | inactive |  | inactive | inactive |  |  | inactive |  |  | inactive | inactive | inactive | 
13 | NCCS(=O)(=O)O | inactive | inactive | inactive | 28.4 µM (active) and inactive | 41.5 µM (active) and inactive | inactive | inactive | inactive |  | inactive |  |  | inactive | inactive | inactive | inactive
14 | C=CCNCC=C | inactive | inactive | inactive | inactive | inactive | inactive | inactive |  |  | inactive |  |  |  | inactive | inactive | 
15 | Cc1ccc(S(=O)(=O)O)cc1C | inactive | inactive | inactive | inactive | inactive | inactive | inactive | inactive | inactive | inactive |  |  | inactive | inactive | inactive | 
16 | CCCCCCCC/C=C\CCCCCCCC(=O)O | inactive | inactive | inactive | inactive | 71.4 µM (active) | inactive | inactive |  |  | inactive |  |  | inactive | inactive | inactive | 
17 | CCCCCC1C(=O)CCC1CC(=O)OC (configuration not stated) | inactive | inactive | inactive | inactive | inactive | inactive | inactive |  |  | inactive | inactive | inactive | inactive | inactive | inactive | 
18 | CCc1cccc2c3c([nH]c12)C(CC)(CC(=O)O)OCC3 (configuration not stated) | inactive | inactive | inactive | inactive | inactive | inactive | inactive | inactive | inactive | inactive |  |  | inactive | inactive |  | inactive
